Records with an inconclusive call do not appear. Unmarked numbers belong to inactive results. Calls of active or inactive are those of the source. Calls follow the shape of the dose curve; as a rule, active = well fitted inhibition curve with a large enough effect; inconclusive = small, poorly fitted or top-dose-only effect; inactive = flat fitted curve, though single readings scatter. Where a SMILES comes first, the peptide text is derived from it. The star is where a group is joined. AFC = O=c1cc(C(F)(F)F)c2ccc(N*)cc2o1
Legend:
CRL-7250 = normal cell line; test: Cytotoxic Profiling of Annotated Libraries Using Quantitative High-Throughput Screening (AID 1296008); details: Five cell lines viability, CellTiter-Glo ATP luminescence, 48-72 h; max response: active compounds read low; also: nearly all actives have a fitted effect of over 60% in size
How it was run: (§1)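 Cells exposed to compounds for 48 or 72 hr at 37 degrees Celsius. Viability read as ATP-coupled luminescence with CellTiter-Glo after 10 min at room temperature.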

HEK293 = test: as above; details: Five cell lines viability, CellTiter-Glo ATP luminescence, 48-72 h; max response: active compounds read low
How it was run: as §1
% is scaled to controls: 0 for no effect and ±100 for the full control effect; potency is read from the fitted curve at half-maximal effect.

Question: For `C=C1C(=O)OC2CC(C)=C(C(C)CCCO)C(O)C12` (stereo not given), which outcome (CRL-7250) is on record?
Answer: inactive

Question: What about the max response (HEK293) of the same molecule?
Answer: -3.2%

Question: Which results are given for `CC1C(OC(=O)c2ccccc2)C(O)C2C(C(=O)O)=COC(OC3OC(CO)C(O)C(O)C3O)C12` (stereo not given)?
Answer: max response (CRL-7250): 3.33%; max response (HEK293): -0.0764%

Question: Which results are given for `C/C1=C\CCC2=C[C@@H](OC2=O)c2c(C)coc2C1`?
Answer: max response (CRL-7250): 1.59%; max response (HEK293): -3.99%

Question: For `CC1CCC2(CO)C(C(=O)O)=CCCC2C1(C)CCc1ccoc1` (stereo not given), which outcome (CRL-7250) is on record?
Answer: inactive

Question: What about the max response (HEK293) of the same molecule?
Answer: -3.01%

Question: For `C/C=C/c1cc(OC)c2c(c1)[C@@H](C)[C@@H](c1ccc(O)c(OC)c1)O2`, which max response (CRL-7250) is on record?
Answer: -4.41%

Question: What about the max response (HEK293) of the same molecule?
Answer: -109%

Question: For `COc1cc(Br)c(Nc2nc(-c3c(C)nc4ncccn34)cs2)c(Br)c1`, which Potency (CRL-7250) is on record?
Answer: 4.61 µM (active)

Question: And the Potency (HEK293)?
Answer: 5.8 µM (active)

Question: With `CC(=O)O[C@@H]1c2c3c(cc(O)c2C(=O)O[C@@H]1C)O[C@@]1(C)[C@@H](O)C[C@H]2C(C)(C)C(=O)C=C[C@]2(C)[C@@H]1C3` as the molecule, how does the max response (CRL-7250) read?
Answer: -27.6%

Question: And the max response (HEK293)?
Answer: -27.5%

Question: Which max response (CRL-7250) does the source give for `C=C1CCC[C@]2(C)CC[C@@H](C(=C)C(=O)O)[C@H](O)[C@@H]12` here?
Answer: -0.497%

Question: What about the max response (HEK293) of the same molecule?
Answer: -1.48%

Question: What does the source list for `CC1OC(OC2C(O)C(OC3CCC4(C)C(CCC5(C)C4CC=C4C6CC(C)(COC7OC(CO)C(O)C(O)C7O)CC(O)C6(C)CCC45C)C3(C)C)OC(C(=O)O)C2O)C(O)C(O)C1OC1OCC(O)C(O)C1O` (stereo not given)?
Answer: max response (CRL-7250): 3.82%; max response (HEK293): -5.93%

Question: Which results are given for `CC1(C)CCC[C@]2(C)[C@H]3CC(=O)O[C@]3(C)CC[C@@H]12`?
Answer: max response (CRL-7250): -21.8%; max response (HEK293): -37.4%

Question: `O=C(Cc1ccc(-c2ccccc2)cc1)NC1CCC1` was tested. Which outcome (CRL-7250) did it give?
Answer: inactive

Question: What about the max response (HEK293) of the same molecule?
Answer: 2.52%

Question: `CC(=O)N[C@@H](Cc1c[nH]c2ccccc12)C(=O)N[C@@H](CCC(=O)O)C(=O)N[C@@H](Cc1cnc[nH]1)C(=O)N[C@@H](CC(=O)O)C(=O)Nc1ccc2c(C(F)(F)F)cc(=O)oc2c1` (Ac-WEHD-{AFC}) was tested. Which outcome (CRL-7250) did it give?
Answer: inactive

Question: What about the max response (HEK293) of the same molecule?
Answer: -1.72%

Question: `COc1ccc(N2CCOCC2)c2sc(NC(=O)N3CCC(C)(O)CC3)nc12` was tested. Which max response (CRL-7250) did it give?
Answer: 0.434%

Question: What about the max response (HEK293) of the same molecule?
Answer: -6.66%

Question: What does the source list for `CO[C@H]1/C=C/C=C/C=C/C[C@H](OC(=O)[C@@H](C)NC(=O)C2CCCCC2)[C@H](C)[C@@H](O)/C(C)=C/CCc2cc(O)cc(c2)NC(=O)C1`?
Answer: Potency (CRL-7250): 0.306 µM (active); Potency (HEK293): 0.343 µM (active)

Question: Which results are given for `CC1C(=O)CC2C3CCC(C(=O)O)C12CC3(C)CO` (stereo not given)?
Answer: max response (CRL-7250): -22.2%; max response (HEK293): 0.671%

Question: How did the max response (CRL-7250) turn out when `C=CC(C)(C)C12C=C(OC)C(=O)N3C(C(C)C)C(=O)NC31N(OC)c1ccccc12` (stereo not given) was run?
Answer: 1.83%

Question: What about the max response (HEK293) of the same molecule?
Answer: -5.71%

Question: Which results are given for `CCNC(=O)Nc1ncc(-c2cc(-c3c(C)cc(OC)cc3C)nc(-c3cnccn3)n2)s1`?
Answer: max response (CRL-7250): -11.4%; outcome (HEK293): inactive

Question: For `C[C@@H]1CC[C@@]2(OC1)O[C@H]1C[C@H]3[C@@H]4CC=C5C[C@@H](O)CC[C@]5(C)[C@H]4CC[C@]3(C)[C@H]1[C@@H]2C`, which max response (CRL-7250) is on record?
Answer: 3.2%

Question: What about the max response (HEK293) of the same molecule?
Answer: -1.54%

Question: `CSc1ccc(C(=O)N[C@@H]2CCCC[C@@H]2NC(=O)CNC(=O)c2cc(C(F)(F)F)ccc2NC(=O)NC(C)C)cc1` was tested. Which max response (CRL-7250) did it give?
Answer: -1.98%

Question: And the max response (HEK293)?
Answer: -11.3%

Question: `CCc1ccc(Cc2ccc3c(c2)[C@]2(OC3)O[C@H](CO)[C@@H](O)[C@H](O)[C@H]2O)cc1` was tested. Which outcome (CRL-7250) did it give?
Answer: inactive

Question: And the max response (HEK293)?
Answer: -3.78%

Question: With `COc1cc2c(cc1OC)[C@@H]1[C@H](O)[C@@H](OC)C=C3CCN(C2)[C@H]31` as the molecule, how does the Potency (CRL-7250) read?
Answer: 12.8 µM (active)

Question: And the Potency (HEK293)?
Answer: 4.53 µM (active)

Question: Which max response (CRL-7250) does the source give for `C=C(C(=O)O)C1CC(O)C2(C)CCCC(=C)C2C1` (stereo not given) here?
Answer: -4.23%

Question: What about the max response (HEK293) of the same molecule?
Answer: 0.173%

Question: Which Potency (CRL-7250) does the source give for `CS(=O)(=O)N1CCC(NC(=O)c2[nH]ncc2NC(=O)c2c(Cl)cccc2Cl)CC1` here?
Answer: 3.26 µM (active)

Question: And the Potency (HEK293)?
Answer: 1.16 µM (active)

Question: How did the max response (CRL-7250) turn out when `CC(C)C[C@H](CC(=O)NO)C(=O)N[C@@H](Cc1ccc2ccccc2c1)C(=O)N[C@@H](C)C(=O)NCCN` was run?
Answer: -4.14%

Question: What about the max response (HEK293) of the same molecule?
Answer: 0.393%

Question: With `COC(=O)N[C@H](C(=O)N1[C@@H]2CC[C@@H](C2)[C@H]1c1nc2ccc(-c3ccc4c(c3)C(F)(F)c3cc(-c5cnc([C@@H]6CCC7(CC7)N6C(=O)[C@@H](NC(=O)OC)C(C)C)[nH]5)ccc3-4)cc2[nH]1)C(C)C` as the molecule, how does the max response (CRL-7250) read?
Answer: -2.17%

Question: And the Potency (HEK293)?
Answer: 3.99 µM (active)

Reference: PubChem BioAssay (NCATS)
